Drawing on PMC7862700, “An all-to-all approach to the identification of sequence-specific readers for epigenetic DNA modifications on cytosine”, this text covers binding signal for 1 sequence.

Holding throughout (experiment): DAPPL (digital affinity profiling via proximity ligation, sequencing); 10 mM Tris-HCl pH 7.5, 50 mM NaCl, 1 mM DTT, 4% glycerol, room temperature, 30 min; GST-TFs on glutathione beads, 16-mer random dsDNA library, 0.1% formaldehyde crosslink after washing; high values mean tight binding
The target in one assay is T1, FEV (Homo sapiens, UniProt Q99581 1-238).
T1 sequence: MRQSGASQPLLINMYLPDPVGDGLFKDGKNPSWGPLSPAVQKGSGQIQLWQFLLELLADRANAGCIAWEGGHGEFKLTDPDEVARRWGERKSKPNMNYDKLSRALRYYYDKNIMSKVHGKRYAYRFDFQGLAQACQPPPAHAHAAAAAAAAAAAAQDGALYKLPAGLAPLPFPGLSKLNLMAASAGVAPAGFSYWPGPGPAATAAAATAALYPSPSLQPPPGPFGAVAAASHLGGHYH
The note with it: protein: recombinant; tags: N-terminal GST; dsDNA, one strand shown. Put shortly: (§1)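 Yeast served to express human transcription factors as GST fusions, which were then captured on glutathione beads and labelled with DNA barcodes. Pooled with a tag-only sample, they were incubated with 200 nmole of a 16-mer random double-stranded DNA library for 30 min at room temperature in Tris/NaCl/DTT/glycerol buffer, washed, crosslinked with 0.1% formaldehyde, ligated by proximity, amplified by PCR and sequenced. Dividing each hexamer's read frequency for a factor by its frequency for the tag-only sample gives the binding signal.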

In another assay the target is ETV5 (Homo sapiens, UniProt P41161 1-510). The note with it: protein: recombinant; tags: N-terminal GST; dsDNA, one strand shown. In short, it runs like this:
as §1

For another assay, the target named is HSF1 (Homo sapiens, UniProt Q00613 1-529). To be noted: protein: recombinant; tags: N-terminal GST; chain copies: 3; dsDNA, one strand shown. Put shortly:
as §1

A further assay deals with T2, SPIC (Homo sapiens, UniProt Q8N5J4 1-248).
T2 sequence: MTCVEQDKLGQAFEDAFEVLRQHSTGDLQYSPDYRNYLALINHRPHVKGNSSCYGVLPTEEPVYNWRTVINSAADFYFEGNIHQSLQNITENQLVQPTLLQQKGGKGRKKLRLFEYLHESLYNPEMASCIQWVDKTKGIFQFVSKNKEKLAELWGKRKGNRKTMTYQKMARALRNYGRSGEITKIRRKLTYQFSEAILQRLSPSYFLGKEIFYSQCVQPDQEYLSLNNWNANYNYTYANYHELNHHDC
The note with it: protein: recombinant; tags: N-terminal GST; dsDNA, one strand shown. Put shortly:
as §1

For another assay, the target named is ELF4 (Homo sapiens, UniProt Q99607 1-663). The note with it: protein: recombinant; tags: N-terminal GST; dsDNA, one strand shown. Put shortly: as §1
Sequence of ELF4 (Q99607 whole entry): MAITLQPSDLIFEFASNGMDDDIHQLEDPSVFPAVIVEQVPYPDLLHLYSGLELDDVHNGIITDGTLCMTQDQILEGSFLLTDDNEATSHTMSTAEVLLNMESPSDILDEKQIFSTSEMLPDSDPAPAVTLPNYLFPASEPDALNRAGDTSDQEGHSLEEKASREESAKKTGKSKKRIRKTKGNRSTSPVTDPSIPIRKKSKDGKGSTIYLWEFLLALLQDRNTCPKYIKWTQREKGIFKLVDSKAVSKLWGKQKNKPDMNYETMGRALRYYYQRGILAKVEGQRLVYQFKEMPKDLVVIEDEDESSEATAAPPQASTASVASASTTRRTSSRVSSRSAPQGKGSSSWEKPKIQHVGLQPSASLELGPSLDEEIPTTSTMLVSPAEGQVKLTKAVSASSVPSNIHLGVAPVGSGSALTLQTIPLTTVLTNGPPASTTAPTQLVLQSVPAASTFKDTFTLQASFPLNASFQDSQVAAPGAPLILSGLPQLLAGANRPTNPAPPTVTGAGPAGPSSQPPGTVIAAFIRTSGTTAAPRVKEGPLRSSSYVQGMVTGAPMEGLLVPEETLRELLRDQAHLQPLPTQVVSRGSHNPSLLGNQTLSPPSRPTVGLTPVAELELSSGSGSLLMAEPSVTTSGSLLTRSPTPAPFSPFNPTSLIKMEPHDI
A further assay addresses T3, ELK4 (Homo sapiens, UniProt P28324-2 1-405).
T3 sequence: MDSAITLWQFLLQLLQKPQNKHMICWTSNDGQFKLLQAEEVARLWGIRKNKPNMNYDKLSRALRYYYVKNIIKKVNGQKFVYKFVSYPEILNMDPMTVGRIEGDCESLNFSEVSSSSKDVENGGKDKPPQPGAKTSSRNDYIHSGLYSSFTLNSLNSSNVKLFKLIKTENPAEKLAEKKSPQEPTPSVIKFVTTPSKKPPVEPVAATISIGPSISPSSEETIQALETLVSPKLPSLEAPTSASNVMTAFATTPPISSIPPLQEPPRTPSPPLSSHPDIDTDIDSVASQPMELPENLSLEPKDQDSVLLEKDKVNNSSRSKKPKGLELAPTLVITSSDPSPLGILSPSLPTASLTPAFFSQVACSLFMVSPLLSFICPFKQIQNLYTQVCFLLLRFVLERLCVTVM
The note with it: protein: recombinant; tags: N-terminal GST; dsDNA, one strand shown. Put shortly: as §1

In the next assay the target is T4, ETV2 (Homo sapiens, UniProt O00321 1-342).
T4 sequence: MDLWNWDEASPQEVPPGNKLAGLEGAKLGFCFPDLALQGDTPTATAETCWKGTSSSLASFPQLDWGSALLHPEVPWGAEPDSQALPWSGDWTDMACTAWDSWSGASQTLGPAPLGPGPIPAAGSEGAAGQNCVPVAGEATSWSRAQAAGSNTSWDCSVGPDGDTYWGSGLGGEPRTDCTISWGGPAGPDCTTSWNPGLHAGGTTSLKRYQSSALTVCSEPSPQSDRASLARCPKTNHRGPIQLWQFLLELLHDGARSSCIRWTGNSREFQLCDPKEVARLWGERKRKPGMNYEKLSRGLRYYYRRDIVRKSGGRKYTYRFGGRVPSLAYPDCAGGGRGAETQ
To be noted: protein: recombinant; tags: N-terminal GST; dsDNA, one strand shown. Put shortly: as §1

The next assay concerns the target T5, ELF3 (Homo sapiens, UniProt P78545 1-371).
T5 sequence: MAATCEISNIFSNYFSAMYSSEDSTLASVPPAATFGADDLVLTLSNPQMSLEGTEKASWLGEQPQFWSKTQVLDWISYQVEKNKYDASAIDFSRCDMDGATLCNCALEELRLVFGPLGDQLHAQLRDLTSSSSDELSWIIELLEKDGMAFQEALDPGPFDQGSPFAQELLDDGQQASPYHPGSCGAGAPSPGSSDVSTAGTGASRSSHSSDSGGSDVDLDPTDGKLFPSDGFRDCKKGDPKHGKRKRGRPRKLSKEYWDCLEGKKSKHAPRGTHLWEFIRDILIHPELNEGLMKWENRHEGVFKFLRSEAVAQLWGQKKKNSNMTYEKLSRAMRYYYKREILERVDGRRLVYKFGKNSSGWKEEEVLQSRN
To be noted: protein: recombinant; tags: N-terminal GST; dsDNA, one strand shown. In short, it runs like this: as §1

In another assay the target is CRX (Homo sapiens, UniProt O43186 1-299). The note with it: protein: recombinant; tags: N-terminal GST; dsDNA, one strand shown. Put shortly:
as §1

Another assay concerns the target ETV1 (Homo sapiens, UniProt P50549 1-477). To be noted: protein: recombinant; tags: N-terminal GST; dsDNA, one strand shown. In short, it runs like this:
as §1

In another assay the target is T6, ERF (Homo sapiens, UniProt P50548 1-548).
T6 sequence: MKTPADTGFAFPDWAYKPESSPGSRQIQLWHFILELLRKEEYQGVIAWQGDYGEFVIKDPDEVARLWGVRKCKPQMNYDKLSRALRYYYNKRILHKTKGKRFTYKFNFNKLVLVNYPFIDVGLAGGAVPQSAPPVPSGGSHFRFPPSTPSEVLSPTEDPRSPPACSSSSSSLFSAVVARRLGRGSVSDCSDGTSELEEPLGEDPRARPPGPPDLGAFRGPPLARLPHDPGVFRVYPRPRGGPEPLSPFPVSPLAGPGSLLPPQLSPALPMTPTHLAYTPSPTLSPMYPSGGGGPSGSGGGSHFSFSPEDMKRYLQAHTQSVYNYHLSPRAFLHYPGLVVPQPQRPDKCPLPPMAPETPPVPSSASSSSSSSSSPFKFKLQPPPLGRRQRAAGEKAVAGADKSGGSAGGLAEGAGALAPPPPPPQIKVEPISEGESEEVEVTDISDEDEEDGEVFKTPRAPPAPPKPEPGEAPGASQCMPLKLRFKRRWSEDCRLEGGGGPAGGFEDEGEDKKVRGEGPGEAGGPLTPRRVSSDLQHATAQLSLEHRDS
The note with it: protein: recombinant; tags: N-terminal GST; dsDNA, one strand shown. Put shortly:
as §1

A further assay addresses T7, ETV3L (Homo sapiens, UniProt Q6ZN32 1-361).
T7 sequence: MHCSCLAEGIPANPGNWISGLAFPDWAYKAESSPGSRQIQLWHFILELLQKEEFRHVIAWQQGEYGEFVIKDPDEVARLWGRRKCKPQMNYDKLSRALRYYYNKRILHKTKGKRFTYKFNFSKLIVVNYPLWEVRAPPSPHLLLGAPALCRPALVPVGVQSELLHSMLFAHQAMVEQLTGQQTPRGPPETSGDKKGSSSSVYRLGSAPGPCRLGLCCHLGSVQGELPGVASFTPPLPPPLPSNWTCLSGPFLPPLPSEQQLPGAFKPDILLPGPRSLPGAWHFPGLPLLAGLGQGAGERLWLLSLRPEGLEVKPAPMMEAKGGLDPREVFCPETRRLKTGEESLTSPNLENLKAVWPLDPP
The note with it: protein: recombinant; tags: N-terminal GST; dsDNA, one strand shown. Put shortly: as §1

A further assay has as its target T8, ETS2 (Homo sapiens, UniProt P15036 1-469).
T8 sequence: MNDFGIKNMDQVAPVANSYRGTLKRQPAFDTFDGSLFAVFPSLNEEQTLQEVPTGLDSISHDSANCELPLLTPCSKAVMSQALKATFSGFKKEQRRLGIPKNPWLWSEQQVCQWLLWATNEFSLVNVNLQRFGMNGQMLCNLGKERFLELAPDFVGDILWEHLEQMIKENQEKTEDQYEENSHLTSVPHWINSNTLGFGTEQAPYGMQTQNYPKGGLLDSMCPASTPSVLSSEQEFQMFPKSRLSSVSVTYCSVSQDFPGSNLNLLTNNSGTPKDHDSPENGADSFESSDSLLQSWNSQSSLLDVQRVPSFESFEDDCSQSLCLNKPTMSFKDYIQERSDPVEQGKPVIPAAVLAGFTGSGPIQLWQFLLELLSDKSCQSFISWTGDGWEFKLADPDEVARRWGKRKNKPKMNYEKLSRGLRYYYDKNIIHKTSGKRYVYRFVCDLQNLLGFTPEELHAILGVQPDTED
The note with it: protein: recombinant; tags: N-terminal GST; dsDNA, one strand shown. In short, it runs like this:
as §1

The target of another assay is T9, SPDEF (Homo sapiens, UniProt O95238 1-335).
T9 sequence: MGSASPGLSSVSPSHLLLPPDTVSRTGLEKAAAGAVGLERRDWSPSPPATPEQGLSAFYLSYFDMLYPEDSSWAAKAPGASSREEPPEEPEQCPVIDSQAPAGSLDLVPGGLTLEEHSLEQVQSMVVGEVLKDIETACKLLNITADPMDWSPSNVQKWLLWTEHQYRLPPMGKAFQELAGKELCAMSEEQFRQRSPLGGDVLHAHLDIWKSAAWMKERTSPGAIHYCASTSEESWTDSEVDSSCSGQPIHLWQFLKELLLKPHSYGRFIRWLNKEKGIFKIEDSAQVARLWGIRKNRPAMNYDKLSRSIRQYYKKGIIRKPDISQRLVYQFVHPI
The note with it: protein: recombinant; tags: N-terminal GST; dsDNA, one strand shown. In short, it runs like this:
as §1

The next assay addresses T10, ETV7 (Homo sapiens, UniProt Q9Y603 1-341).
T10 sequence: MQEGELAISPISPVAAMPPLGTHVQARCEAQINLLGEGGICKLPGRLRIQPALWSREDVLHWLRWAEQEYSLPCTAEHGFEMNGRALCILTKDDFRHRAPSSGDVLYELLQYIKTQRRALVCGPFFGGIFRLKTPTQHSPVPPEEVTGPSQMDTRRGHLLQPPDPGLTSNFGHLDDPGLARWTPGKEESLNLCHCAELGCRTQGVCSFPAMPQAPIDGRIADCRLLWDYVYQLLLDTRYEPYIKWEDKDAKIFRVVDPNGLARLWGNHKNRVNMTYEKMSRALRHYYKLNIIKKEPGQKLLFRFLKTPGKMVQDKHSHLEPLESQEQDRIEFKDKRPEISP
To be noted: protein: recombinant; tags: N-terminal GST; dsDNA, one strand shown. In short, it runs like this:
as §1

The target of the next assay is T11, ELF5 (Homo sapiens, UniProt Q9UKW6-2 1-255).
T11 sequence: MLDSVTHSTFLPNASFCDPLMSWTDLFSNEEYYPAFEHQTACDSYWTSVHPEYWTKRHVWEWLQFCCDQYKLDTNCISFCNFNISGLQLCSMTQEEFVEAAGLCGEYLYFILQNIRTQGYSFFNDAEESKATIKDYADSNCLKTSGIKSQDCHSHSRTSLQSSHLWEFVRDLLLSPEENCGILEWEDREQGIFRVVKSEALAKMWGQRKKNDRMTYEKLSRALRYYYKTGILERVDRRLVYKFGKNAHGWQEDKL
The note with it: protein: recombinant; tags: N-terminal GST; dsDNA, one strand shown. In short, it runs like this: as §1

Another assay has as its target T12, ETV3 (Homo sapiens, UniProt P41162-2 1-143).
T12 sequence: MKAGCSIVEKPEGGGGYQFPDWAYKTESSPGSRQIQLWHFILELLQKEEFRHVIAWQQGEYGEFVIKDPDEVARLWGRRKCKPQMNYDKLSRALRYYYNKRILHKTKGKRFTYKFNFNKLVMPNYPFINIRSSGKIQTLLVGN
The note with it: protein: recombinant; tags: N-terminal GST; dsDNA, one strand shown. Put shortly: as §1

The next assay has as its target ETV6 (Homo sapiens, UniProt P41212 1-452). The note with it: protein: recombinant; tags: N-terminal GST; dsDNA, one strand shown. In short, it runs like this: as §1

Sequence of CRX (O43186 whole entry): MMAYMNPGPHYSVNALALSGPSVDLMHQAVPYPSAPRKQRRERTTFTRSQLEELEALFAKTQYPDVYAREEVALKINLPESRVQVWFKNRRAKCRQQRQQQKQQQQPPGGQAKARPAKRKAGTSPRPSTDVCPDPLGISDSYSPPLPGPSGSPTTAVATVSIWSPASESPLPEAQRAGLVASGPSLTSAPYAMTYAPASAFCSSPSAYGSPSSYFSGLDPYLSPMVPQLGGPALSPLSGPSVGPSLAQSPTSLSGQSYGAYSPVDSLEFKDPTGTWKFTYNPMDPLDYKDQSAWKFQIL
Sequence of ETV5 (P41161 whole entry): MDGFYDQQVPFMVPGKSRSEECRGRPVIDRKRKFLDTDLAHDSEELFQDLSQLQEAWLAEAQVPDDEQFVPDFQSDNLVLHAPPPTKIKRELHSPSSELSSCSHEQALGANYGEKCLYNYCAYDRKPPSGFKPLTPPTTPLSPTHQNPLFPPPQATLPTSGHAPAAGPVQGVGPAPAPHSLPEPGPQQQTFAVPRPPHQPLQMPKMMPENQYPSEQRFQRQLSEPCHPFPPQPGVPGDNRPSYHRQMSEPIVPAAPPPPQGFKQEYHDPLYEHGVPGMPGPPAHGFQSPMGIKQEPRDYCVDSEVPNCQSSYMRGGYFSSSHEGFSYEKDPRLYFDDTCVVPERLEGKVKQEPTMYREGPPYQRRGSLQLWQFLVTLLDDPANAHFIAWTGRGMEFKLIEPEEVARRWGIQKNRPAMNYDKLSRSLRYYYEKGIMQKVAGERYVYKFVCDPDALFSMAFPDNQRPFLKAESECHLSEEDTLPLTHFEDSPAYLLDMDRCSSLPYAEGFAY
Sequence of ETV6 (P41212 whole entry): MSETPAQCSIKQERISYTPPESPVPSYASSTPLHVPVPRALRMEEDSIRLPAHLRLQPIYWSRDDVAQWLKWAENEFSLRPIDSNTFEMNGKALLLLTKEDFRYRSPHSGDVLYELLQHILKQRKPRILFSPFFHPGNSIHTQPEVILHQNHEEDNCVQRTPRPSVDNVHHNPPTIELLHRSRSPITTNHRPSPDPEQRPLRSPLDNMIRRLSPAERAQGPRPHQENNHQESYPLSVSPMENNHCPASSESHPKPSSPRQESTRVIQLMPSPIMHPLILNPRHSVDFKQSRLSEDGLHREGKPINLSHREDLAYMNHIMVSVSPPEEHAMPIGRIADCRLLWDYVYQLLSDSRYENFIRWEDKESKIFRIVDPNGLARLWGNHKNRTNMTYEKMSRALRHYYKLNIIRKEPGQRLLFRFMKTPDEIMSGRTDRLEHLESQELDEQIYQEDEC
Sequence of ETV1 (P50549 whole entry): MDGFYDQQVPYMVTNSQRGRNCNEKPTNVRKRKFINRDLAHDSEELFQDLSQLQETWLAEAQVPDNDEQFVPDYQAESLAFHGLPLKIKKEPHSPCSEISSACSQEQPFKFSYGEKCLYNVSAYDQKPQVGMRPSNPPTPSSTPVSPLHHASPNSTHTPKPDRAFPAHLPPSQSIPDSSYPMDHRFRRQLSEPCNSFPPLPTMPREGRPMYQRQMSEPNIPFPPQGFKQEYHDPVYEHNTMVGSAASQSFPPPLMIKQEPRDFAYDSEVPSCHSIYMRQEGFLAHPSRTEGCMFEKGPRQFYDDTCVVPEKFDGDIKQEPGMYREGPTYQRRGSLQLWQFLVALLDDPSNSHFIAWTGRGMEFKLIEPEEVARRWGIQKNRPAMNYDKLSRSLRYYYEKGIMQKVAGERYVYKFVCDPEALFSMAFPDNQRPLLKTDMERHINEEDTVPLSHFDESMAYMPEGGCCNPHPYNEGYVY
Sequence of HSF1 (Q00613 whole entry): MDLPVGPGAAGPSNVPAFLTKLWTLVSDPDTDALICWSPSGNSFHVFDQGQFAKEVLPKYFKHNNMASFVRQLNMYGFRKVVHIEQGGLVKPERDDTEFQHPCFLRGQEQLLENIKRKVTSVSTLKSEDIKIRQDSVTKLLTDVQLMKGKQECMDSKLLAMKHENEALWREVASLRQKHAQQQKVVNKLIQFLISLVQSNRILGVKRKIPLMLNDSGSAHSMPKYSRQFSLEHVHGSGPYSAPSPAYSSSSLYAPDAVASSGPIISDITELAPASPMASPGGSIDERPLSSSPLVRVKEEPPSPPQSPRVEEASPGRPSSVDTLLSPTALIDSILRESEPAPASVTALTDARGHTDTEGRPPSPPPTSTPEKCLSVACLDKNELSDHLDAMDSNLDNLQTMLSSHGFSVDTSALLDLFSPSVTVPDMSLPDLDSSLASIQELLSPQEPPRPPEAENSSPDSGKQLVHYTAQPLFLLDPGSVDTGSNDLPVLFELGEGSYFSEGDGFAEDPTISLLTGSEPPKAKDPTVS

On to ATTTCC, for which the binding signal with FEV was 6.05 fold enrichment (6-mer frequency, TF over GST control); with ETV5, 4.48 fold enrichment (6-mer frequency, TF over GST control); in the assay with HSF1 it was 1.66 fold enrichment (6-mer frequency, TF over GST control); with SPIC it was 4.21 fold enrichment (6-mer frequency, TF over GST control); in the assay with ELF4, 3.62 fold enrichment (6-mer frequency, TF over GST control); in the assay with ELK4, 3.35 fold enrichment (6-mer frequency, TF over GST control). The binding signal with ETV2 was 4 fold enrichment (6-mer frequency, TF over GST control); with ELF3, 3.48 fold enrichment (6-mer frequency, TF over GST control); with CRX, 1.5 fold enrichment (6-mer frequency, TF over GST control); with ETV1, 4.04 fold enrichment (6-mer frequency, TF over GST control); with ERF it was 3.64 fold enrichment (6-mer frequency, TF over GST control); in the assay with ETV3L, 3.98 fold enrichment (6-mer frequency, TF over GST control). Besides, the binding signal with ETS2 was 4.24 fold enrichment (6-mer frequency, TF over GST control); with SPDEF it was 3.68 fold enrichment (6-mer frequency, TF over GST control); in the assay with ETV7, 3.78 fold enrichment (6-mer frequency, TF over GST control); with ELF5, 6.17 fold enrichment (6-mer frequency, TF over GST control); in the assay with ETV3, 4.45 fold enrichment (6-mer frequency, TF over GST control); with ETV6 it was 4.99 fold enrichment (6-mer frequency, TF over GST control).
